From PubChem BioAssay
S1P3 antag – antagonists of human S1P3 receptor. Q99500. CHO S1P3 NFAT-BLA reporter, FRET fluorescence, antagonist mode. inhibition, % at 4.98 µM. 170,000 compounds, 0.27% hits;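 active means inhibition above the plate cutoff, the mean inhibition of test wells on that plate plus 3 SD, cut at about 28% in these data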;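 further: cells challenged with S1P at its EC80 of 0.8 µM; blue over green emission ratio from cleaved BLA substrate after 4 h stimulation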
EP2 mod – modulates human prostaglandin E2 receptor EP2 signaling | EP2-expressing cells, cAMP HTRF FRET, PGE2 co-stimulation | induction, % at 25 µM | 260,000 compounds, 0.83% hits | P43116;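 active means compounds whose cAMP rise, as percent of the full-agonist control response, exceeds 60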;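 further: rat C6 glioma line stably carrying human EP2 under a CMV promoter; the protocol text gives 20 µM as final concentration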
EP2 antag – inhibitors of human EP2 prostaglandin E2 receptor; P43116; C6 glioma cells expressing human EP2, cAMP TR-FRET; cells stimulated with saturating PGE2; inhibition, % at 25 µM; 260,000 compounds, 0.52% hits;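 active means percent inhibition above 40 after rounding to a whole number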;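 further: rat C6 glioma host cells with rolipram phosphodiesterase inhibitor present; the protocol text gives 20 µM as final concentration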
KCC2 mod – KCC2 (human) Cl- transport modulation | 190,000 compounds, 2.2% hits | KCC2 cells, thallium flux FluoZin-2 fluorescence | B-score of Tl+ flux slope (higher = more flux/activation; lower = inhibition) at 10 µM | Q9H2X9;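 active means thallium flux slope and its plate-corrected score both differing from the plate sample mean at a set confidence after two filtering rounds, in either direction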;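 further: slope of fluorescence scaled to starting intensity during 10 to 20 s after thallium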
Target sequence (Q9H2X9 whole entry, looked up): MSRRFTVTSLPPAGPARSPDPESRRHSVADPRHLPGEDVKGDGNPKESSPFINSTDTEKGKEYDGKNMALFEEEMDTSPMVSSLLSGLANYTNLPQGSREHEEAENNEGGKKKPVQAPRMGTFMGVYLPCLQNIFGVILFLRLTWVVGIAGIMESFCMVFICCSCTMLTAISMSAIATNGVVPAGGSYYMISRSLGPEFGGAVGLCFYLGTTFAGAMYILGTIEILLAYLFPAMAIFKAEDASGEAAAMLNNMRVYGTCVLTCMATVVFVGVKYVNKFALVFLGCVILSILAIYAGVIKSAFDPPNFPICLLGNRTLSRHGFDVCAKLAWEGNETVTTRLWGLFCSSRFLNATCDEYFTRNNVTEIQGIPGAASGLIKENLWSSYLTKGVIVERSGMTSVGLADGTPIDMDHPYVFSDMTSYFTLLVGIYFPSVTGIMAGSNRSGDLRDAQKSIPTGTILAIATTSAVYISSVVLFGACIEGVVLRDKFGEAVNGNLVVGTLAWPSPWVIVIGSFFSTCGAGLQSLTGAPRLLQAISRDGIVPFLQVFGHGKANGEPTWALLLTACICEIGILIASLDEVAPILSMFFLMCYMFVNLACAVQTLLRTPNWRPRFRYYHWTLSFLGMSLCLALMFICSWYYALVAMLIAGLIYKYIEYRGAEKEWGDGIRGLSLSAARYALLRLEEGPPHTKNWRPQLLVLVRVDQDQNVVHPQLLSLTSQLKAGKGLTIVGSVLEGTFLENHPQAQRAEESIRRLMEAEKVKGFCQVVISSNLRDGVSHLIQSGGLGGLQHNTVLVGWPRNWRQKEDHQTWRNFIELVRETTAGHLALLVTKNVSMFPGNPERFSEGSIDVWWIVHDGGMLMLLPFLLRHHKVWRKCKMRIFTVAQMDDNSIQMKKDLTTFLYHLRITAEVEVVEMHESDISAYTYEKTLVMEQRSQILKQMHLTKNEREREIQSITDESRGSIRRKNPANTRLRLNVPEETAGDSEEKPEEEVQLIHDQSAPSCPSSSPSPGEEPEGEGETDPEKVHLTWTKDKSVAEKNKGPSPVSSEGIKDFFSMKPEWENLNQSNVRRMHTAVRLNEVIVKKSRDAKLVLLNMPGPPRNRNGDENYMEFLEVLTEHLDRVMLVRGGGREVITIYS
KCC2 sec1 – KCC2 (human) modulation, secondary assay | shares compounds with KCC2 mod | HEK293-KCC2, thallium flux, FluoZin2 fluorescence; active compounds read high | normalised thallium flux (F/F0 slope) at 10 µM | 3,700 compounds, 15% hits | AID 1713;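 active means thallium flux slope above the same plate's solvent-only control mean plus 3 SD; inconclusive means the two replicate wells disagree; inactive means no significant difference from solvent-only control wells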
KCC2 bumet counter – thallium flux persisting under bumetanide in KCC2 cells, counter-screen secondary assay; HEK293-KCC2 + bumetanide/ouabain, thallium flux FluoZin2; active compounds read high; normalized thallium flux at 10 µM; shares compounds with KCC2 mod; 3,700 compounds, 49% hits;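 active means thallium entry rate above the same plate's blocked-transporter control wells by more than 3 SD; inconclusive means the two repeat wells disagree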;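 further: raw slope of fluorescence over initial fluorescence between 10 and 20 s after thallium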
KCC2 secondary2 – confirmation of human KCC2 transport modulators; shares compounds with KCC2 mod; HEK293-KCC2, thallium flux FluoZin2 fluorescence; actives lie on both sides; F/F0 rise rate, 10–20 s post-thallium; normalized thallium flux at 10 µM; 3,700 compounds, 23% hits;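 active means thallium flux slope more than 3 SD above or below the plate's solvent-only control mean, mostly below; inconclusive means the two repeat wells disagreed; inactive means no significant shift from solvent-only controls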
HEK293 Tl flux – parental HEK flux effect, counter-screen; HEK293 parental cells, thallium flux FluoZin2, ouabain; baseline-ratio fluorescence slope, 10–20 s after thallium; thallium flux rate (normalised fluorescence) at 10 µM; 3,700 compounds, 46% hits; shares compounds with KCC2 mod;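 active means thallium flux rate significantly above the same plate's solvent-only control wells, beyond their mean plus 3 SD; inconclusive means the two replicate wells gave conflicting results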
KCC2 retest ouab – confirmation of human KCC2 modulators with ouabain; raw Tl+ flux slope (below DMSO = inhibition, above = activation) at 10 µM; HEK293-KCC2, thallium flux FluoZin2 fluorescence; bidirectional: low = inhibitor, high = activator; AID 1717; shares compounds with KCC2 mod; 3,700 compounds, 48% hits;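 active means thallium flux slope beyond 3 SD from same-plate DMSO control mean in most replicates, usually higher, sometimes lower; inconclusive means repeat tests gave conflicting results; inactive means no significant difference from controls in most replicates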;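 further: slope of initial-normalized fluorescence between seconds 10 and 20 after thallium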
HEK counter2 – acts in parental HEK cells, second KCC2 counter-screen | HEK293 parental, thallium flux FluoZin-2 fluorescence slope | shares compounds with KCC2 mod | thallium flux slope at 10 µM | 3,700 compounds, 33% hits;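 active means thallium flux slope above the same plate's solvent-control mean plus 3 SD in both duplicate wells; inconclusive means duplicate wells that disagreed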;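 further: run without ouabain in cells lacking the KCC2 cotransporter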
Of the large screens only hits and unclear results are named; the others gave an inactive call (follow-up assays come after a bar, where shown). Rows were chosen to be rich in hits. Some 3.1% of all compounds tested hit in one or more screens of this group.

O=C(/C=C/c1ccc(Br)cc1)NC(=S)N1CCOCC1	KCC2 mod 8.68 | KCC2 sec1 inactive | KCC2 bumet counter 0.0241 | KCC2 secondary2 inactive | HEK293 Tl flux 0.0169 | KCC2 retest ouab 0.031 | HEK counter2 0.019
CCN(CC)C(=O)CSc1nnc2c3cc(C)ccc3n(C)c2n1	none (no result: S1P3 antag, KCC2 mod)
Cc1nc(C(=O)NCC(=O)c2ccc(Cl)cc2)c(C(F)(F)F)o1	none
CC(C)c1nnc(NC(=O)c2cccnc2)s1	KCC2 mod 7.8 (no result: S1P3 antag) | KCC2 sec1 inactive | KCC2 bumet counter inactive | KCC2 secondary2 inactive | HEK293 Tl flux inactive | KCC2 retest ouab inactive | HEK counter2 inactive
Cc1nc(NC(=S)NC(=O)c2ccccc2)sc1C	KCC2 mod 45.5 | KCC2 sec1 0.0146 | KCC2 bumet counter 0.0601 | KCC2 secondary2 inactive | HEK293 Tl flux 0.0277 | KCC2 retest ouab 0.0365 | HEK counter2 0.0134
O=C(NC1CCCCC1)N1CCC(c2nc3c(nnn3Cc3ccc(F)cc3)c(=O)[nH]2)CC1	none (no result: S1P3 antag, KCC2 mod)
O=C(COC(=O)c1cc(S(=O)(=O)N2CCOCC2)ccc1O)NCC1CCCO1 (configuration not stated)	none (no result: KCC2 mod) | KCC2 sec1 inactive | KCC2 bumet counter inactive | KCC2 secondary2 inactive | HEK293 Tl flux inactive | KCC2 retest ouab inactive | HEK counter2 inactive
CC(=O)Nc1ccc(S(=O)(=O)NCC(=O)OCC(=O)N2CCCc3ccccc32)cc1	none
O=C(OCC(=O)N1CCc2ccccc21)c1nc(Cl)ccc1Cl	none
S=c1[nH]nc(C2CCCCC2)n1/N=C/C=C/c1ccccc1	KCC2 mod 7.7 (no result: S1P3 antag, EP2 antag) | KCC2 sec1 inactive | KCC2 bumet counter 0.037 | KCC2 secondary2 0.046 | HEK293 Tl flux 0.034 | KCC2 retest ouab 0.032 | HEK counter2 0.031
Cc1ccc2c(c1)C1CN(C)CCC1N2C(=S)NC(=O)c1ccc(Br)cc1 (configuration not stated)	KCC2 mod 133 | KCC2 sec1 0.041 | KCC2 bumet counter 0.11 | KCC2 secondary2 inconclusive | HEK293 Tl flux 0.13 | KCC2 retest ouab 0.085 | HEK counter2 0.035
Cc1ccc(-c2nnc(SCC(=O)Nc3cccc4ccccc34)n2C)cc1	none (no result: S1P3 antag, KCC2 mod)
NS(=O)(=O)c1ccc(N=Nc2c(=O)[nH]n3c(=O)c4c([nH]c23)CCCC4)cc1	none
O=C(Nc1ccccc1N1CCCCC1)c1cccnc1	none (no result: S1P3 antag, KCC2 mod)
Cn1c(=O)c2c(nc(SCc3cc(=O)[nH]c4ccccc34)n2Cc2ccc(F)cc2)n(C)c1=O	none (no result: S1P3 antag, KCC2 mod)
CN1CCN(C(=S)NC(=O)c2ccc(Br)cc2)CC1	KCC2 mod 12 | KCC2 sec1 inconclusive | KCC2 bumet counter 0.016 | KCC2 secondary2 inactive | HEK293 Tl flux 0.012 | KCC2 retest ouab 0.026 | HEK counter2 inactive
CCN(CC)C(=S)NC(=O)c1ccc(F)cc1	KCC2 mod 34 | KCC2 sec1 inactive | KCC2 bumet counter 0.052 | KCC2 secondary2 0.049 | HEK293 Tl flux 0.033 | KCC2 retest ouab 0.047 | HEK counter2 0.042
COc1ccc(CNC(=O)c2nc3c(nnn3Cc3ccc(F)cc3)c(=O)[nH]2)cc1	none (no result: S1P3 antag, EP2 antag, KCC2 mod)
Cc1ccc2c(c1)c1ccc3c(c1n2C)C(=O)C=CC3=O	none
O=C(CSc1nnc(-c2ccccc2O)o1)Oc1ccc(Br)cc1	none (no result: S1P3 antag)
